The results in this text go back to PubChem BioAssay (NCATS).

The target in test [1] is Lysosomal acid glucosylceramidase (Homo sapiens) (UniProt P04062). Briefly: Glucocerebrosidase-p2 (AID 348; in the data active means potency below about 10 µM; further: potency means the concentration at half of the fitted maximal effect). Particulars: purified GBA, blue fluorogenic substrate, 40 min. Put shortly:
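Normal human glucocerebrosidase (0.2 nM) with blue fluorogenic substrate (80 uM final) in citrate/phosphate pH 5.9 with 10mM sodium taurocholate, 0.01% tween-20; 40 min RT, NaOH/glycine stop; fluorescence Ex 365/Em 440; AC50 from a titration from 0.6 nM upwards.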

Test [2] in a line: AP1 Signaling Pathway (AID 357).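 Further: ME-180 reporter cells stimulated with EGF at its EC50 level; on the % scale 0 is the no-effect control and ±100 the full control effect.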 Particulars: ME-180 AP-1-bla reporter, EGF-induced, beta-lactamase ratio, 5 h; at 7.69 µM (top of the series) unless noted. The method, boiled down:
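Read-out was the 460nm/530nm emission ratio (excitation 405nm) after CCF4 loading for 2.5 hours at room temperature. Cells carried an AP-1-driven beta-lactamase reporter, were stimulated with EC50 EGF plus compound for 5 hours, and AC50 values came from titrations.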

The nature of test [3]: NFAT Signaling Pathway (AID 444).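 Further: carbachol stimulus at about its EC50 of 1 µM final; on the % scale 0 is the no-effect control and ±100 the full control effect.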 The following applies: Jurkat NFAT-bla M1, carbachol, beta-lactamase ratio, 5 h; at 7.69 µM (top of the series) unless noted. The method, boiled down: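 Jurkat cells carrying an NFAT-driven β-lactamase reporter and co-transfected muscarinic M1 receptor were treated with compound plus carbachol (1 uM final, an EC50 level) for 5 h at 37 °C. CCF4 loading followed for 1 h at RT; 460/530 nm ratio gave %activity.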

The nature of test [4]: Stat Signaling Pathway (AID 446).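 Further: ME-180 cervical cancer cells given 40 pM IL-6 alongside compound; SIE-controlled beta-lactamase reporter measured as 460/530 nm FRET emission ratio; on the % scale 0 is the no-effect control and ±100 the full control effect.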 Particulars: ME-180 SIE beta-lactamase reporter, IL-6 stimulated, 5 h; at 7.69 µM (top of the series) unless noted. Put shortly: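 Normalization used AC90 stimulation (300 pM IL-6) and AC90 inhibition (125 nM pan-JAK inhibitor at 40 pM IL-6). The underlying signal is SIE-driven beta-lactamase in ME-180 cells after 5 h IL-6 exposure with compound.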

The target in test [5] is Glucocorticoid receptor (Homo sapiens) (UniProt P04150). Briefly: GR-EFC Redistribution (AID 451; calls by dose curve; further: potency means the concentration at half of the fitted maximal effect). The following applies: CHO-K1 GR-EFC translocation, beta-gal luminescence, 2 h. The method, boiled down:
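CHO-K1 cells stably expressing nuclear-localized β-gal enzyme acceptor and GR fused C-terminally to the enzyme donor fragment; ligand-driven nuclear translocation restores β-gal by complementation. Compounds titrated up to 46 uM final, 2 h at 37 °C; luminescence read.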

The target of test [6] is Mitogen-activated protein kinase 10 (Mus musculus) (UniProt Q61831). Briefly: JNK3 AlphaScreen Assay (AID 530).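 Further: kinase came from lysate of stimulated human HepG2 cells; signal reports phosphorylation of biotinylated GST-cJun 1-79 at Ser73 with 10 µM ATP; on the % scale 0 is the no-effect control and ±100 the full control effect.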 The following applies: JNK3 lysate, c-Jun phosphorylation; series mostly up to 57.1 µM. The method, boiled down:
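Biotinylated GST-cJun(1-79) served as substrate for JNK3 in HepG2 lysates stimulated with IL-1beta and TNF-alpha. ATP was 10 uM final, pH 7.6. Ser73 phosphorylation was quantified by AlphaScreen (680 nm excitation).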
Background: In Alpha technology, singlet oxygen from a donor bead excites a nearby acceptor bead.

The target of test [7] is 3',5'-cyclic-AMP phosphodiesterase 4B (Homo sapiens) (UniProt Q07343). Briefly: qHTS Assay for Inhibitors of PDE-IV (AID 607; active means well fitted activation curve with a large enough effect in the main read-out, with a control signal flat, not every such curve was filed as active; further: % of control where 0% means no effect). Particulars: HEK293 ACTOne CNG channel cells, membrane potential fluorescence; series mostly up to 22.9 µM. Put shortly:
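HEK293 ACTOne cells with CNG channel (1000/well), endogenous PDE4; membrane potential dye, compounds up to 22.9 uM final. Fluorescence Ex 535/Em 590; RO 20-1724 (100 uM final) as reference.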
For orientation: Quantitative high-throughput screening tests each substance at several concentrations.

Test [8] is described as follows: qHTS Assay for Identification of Small Molecule Agonists for Hypoxia Response Element Signaling Pathway (AID 914; active means well fitted activation curve with a large enough effect in the signal ratio, with a control signal flat, not every such curve was filed as active; the % refers to the signal ratio; further: % of control where 0% means no effect). The following applies: ME-180 (cervical carcinoma) HRE-bla reporter, beta-lactamase ratio, CoCl2, 17 h; activation: stronger effect = higher value. The method, boiled down:
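Positive modulation of EC50 CoCl2-induced hypoxia response element signaling is measured in ME-180 cells with a beta-lactamase reporter. Compounds are titrated, incubation runs 17 hours, and %Activity derives from the blue/green ratio.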

Test [9] in a line: qHTS Assay for Lipid Storage Modulators (AID 1519; calls by dose curve). Particulars: Drosophila S3 cells, BODIPY lipid droplet/cell ratio, laser cytometry, cells loaded with oleic acid; for activity change, negative = inhibition: at 57.5 µM (top of the series). Put shortly: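 Cells seeded at 5,000 per well were treated with compounds over a concentration series and loaded with oleic acid (400 uM, as added). Lipid droplet fluorescence (488 nm excitation, 500-530 nm channel) was read by laser-scanning cytometry and normalized to 20 uM Triacsin C.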

Test [10] in a line: Primary qHTS for small molecule stabilizers of the endoplasmic reticulum resident proteome: Secreted ER Calcium Modulated Protein (SERCaMP) assay (AID 1508630; active means well fitted inhibition curve with a large enough effect; further: on the % scale 0 is the no-effect control and ±100 the full control effect). The following applies: SH-SY5Y GLuc-SERCaMP (Gaussia luciferase released on ER calcium loss) secretion, thapsigargin, luminescence; series mostly up to 38.4 µM. Put shortly:
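The SH-SY5Y reporter protocol was run at 3 concentrations up to 38.3 uM (primary) or 11 concentrations (follow-up): 16 h compound, 100 nM thapsigargin for 4 h, then extracellular luciferase luminescence.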

In test [11] the target is Cytochrome P450 2D6 (Homo sapiens) (UniProt P10635). In words: qHTS Assay for Inhibitors and Substrates of Cytochrome P450 2D6 (AID 891; active means well fitted inhibition curve with a large enough effect; further: potency means the concentration at half of the fitted maximal effect; nearly all actives have a fitted effect of over 60% in size). The following applies: recombinant CYP2D6, luciferin-ME EGE luminescence; series mostly up to 57.1 µM. The method, boiled down: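 Luminescent read-out of luciferin formed by 5 nM human CYP2D6 demethylating 30 uM Luciferin-ME EGE (Km level) over 60 min at room temperature after NADPH regeneration addition. Data normalized to full inhibition by 1.43 uM quinidine.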
Sequence of Cytochrome P450 2D6 (Homo sapiens) (P10635 whole entry, looked up): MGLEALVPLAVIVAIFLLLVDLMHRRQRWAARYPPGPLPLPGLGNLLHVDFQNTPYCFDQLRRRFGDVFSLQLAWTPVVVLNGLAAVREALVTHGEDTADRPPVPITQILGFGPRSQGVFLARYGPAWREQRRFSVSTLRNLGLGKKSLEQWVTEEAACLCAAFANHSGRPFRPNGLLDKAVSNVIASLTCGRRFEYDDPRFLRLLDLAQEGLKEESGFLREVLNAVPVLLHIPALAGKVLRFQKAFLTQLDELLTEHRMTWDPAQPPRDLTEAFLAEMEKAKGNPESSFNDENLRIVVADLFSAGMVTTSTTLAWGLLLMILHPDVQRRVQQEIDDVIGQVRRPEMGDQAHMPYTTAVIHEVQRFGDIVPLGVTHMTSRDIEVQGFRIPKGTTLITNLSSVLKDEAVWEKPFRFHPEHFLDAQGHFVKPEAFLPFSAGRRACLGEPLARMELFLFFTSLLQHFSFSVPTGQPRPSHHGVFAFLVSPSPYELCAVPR

The mark [12] stands for this setting: measured here: cell count channel max response.
Setting [13] is: measured here: lipid channel max response.

Records with an inconclusive call do not appear. Calls of active or inactive are those of the source. Unless noted, the call rests on the fitted dose curve; in most records, active means well fitted curve in either direction with a large enough effect (not every such curve was filed as active); inconclusive means small, poorly fitted or top-dose-only effect, or another doubt; inactive means flat fitted curve, though single readings scatter.

Sequence of Lysosomal acid glucosylceramidase (Homo sapiens) (P04062 whole entry, looked up): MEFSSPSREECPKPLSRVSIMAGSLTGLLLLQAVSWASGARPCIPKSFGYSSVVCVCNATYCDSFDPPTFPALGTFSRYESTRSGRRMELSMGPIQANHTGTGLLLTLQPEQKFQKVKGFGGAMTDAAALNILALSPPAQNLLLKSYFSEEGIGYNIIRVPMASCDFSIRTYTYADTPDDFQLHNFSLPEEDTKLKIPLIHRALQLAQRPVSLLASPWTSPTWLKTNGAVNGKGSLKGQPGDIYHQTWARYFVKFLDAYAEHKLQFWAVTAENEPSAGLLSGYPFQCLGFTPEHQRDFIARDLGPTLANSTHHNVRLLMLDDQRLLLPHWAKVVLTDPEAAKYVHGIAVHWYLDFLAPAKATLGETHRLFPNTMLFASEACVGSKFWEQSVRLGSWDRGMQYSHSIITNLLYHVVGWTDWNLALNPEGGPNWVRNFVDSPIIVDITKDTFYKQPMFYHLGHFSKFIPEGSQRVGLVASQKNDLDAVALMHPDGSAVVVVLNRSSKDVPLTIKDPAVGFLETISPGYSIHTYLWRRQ
Sequence of 3',5'-cyclic-AMP phosphodiesterase 4B (Homo sapiens) (Q07343 whole entry, looked up): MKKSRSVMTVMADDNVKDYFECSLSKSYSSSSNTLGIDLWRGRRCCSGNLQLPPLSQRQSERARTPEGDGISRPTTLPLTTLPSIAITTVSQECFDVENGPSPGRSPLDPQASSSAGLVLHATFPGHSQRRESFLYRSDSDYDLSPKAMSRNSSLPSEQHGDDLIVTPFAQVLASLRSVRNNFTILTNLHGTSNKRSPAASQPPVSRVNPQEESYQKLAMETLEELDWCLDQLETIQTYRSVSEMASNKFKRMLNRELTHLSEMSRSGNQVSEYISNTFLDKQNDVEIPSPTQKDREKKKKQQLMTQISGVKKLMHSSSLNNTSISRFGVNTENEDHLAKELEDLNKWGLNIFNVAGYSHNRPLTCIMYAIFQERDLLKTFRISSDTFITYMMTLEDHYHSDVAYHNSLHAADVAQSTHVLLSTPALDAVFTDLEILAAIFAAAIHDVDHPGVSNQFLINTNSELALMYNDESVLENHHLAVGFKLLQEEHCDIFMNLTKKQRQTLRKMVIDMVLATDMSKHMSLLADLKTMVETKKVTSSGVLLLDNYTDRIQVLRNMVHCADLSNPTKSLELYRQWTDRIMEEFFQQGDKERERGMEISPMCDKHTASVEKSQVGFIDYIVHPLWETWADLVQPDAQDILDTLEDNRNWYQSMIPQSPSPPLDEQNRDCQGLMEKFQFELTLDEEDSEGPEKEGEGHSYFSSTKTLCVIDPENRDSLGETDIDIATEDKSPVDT
Sequence of Glucocorticoid receptor (Homo sapiens) (P04150 whole entry, looked up, the tested form may be a part): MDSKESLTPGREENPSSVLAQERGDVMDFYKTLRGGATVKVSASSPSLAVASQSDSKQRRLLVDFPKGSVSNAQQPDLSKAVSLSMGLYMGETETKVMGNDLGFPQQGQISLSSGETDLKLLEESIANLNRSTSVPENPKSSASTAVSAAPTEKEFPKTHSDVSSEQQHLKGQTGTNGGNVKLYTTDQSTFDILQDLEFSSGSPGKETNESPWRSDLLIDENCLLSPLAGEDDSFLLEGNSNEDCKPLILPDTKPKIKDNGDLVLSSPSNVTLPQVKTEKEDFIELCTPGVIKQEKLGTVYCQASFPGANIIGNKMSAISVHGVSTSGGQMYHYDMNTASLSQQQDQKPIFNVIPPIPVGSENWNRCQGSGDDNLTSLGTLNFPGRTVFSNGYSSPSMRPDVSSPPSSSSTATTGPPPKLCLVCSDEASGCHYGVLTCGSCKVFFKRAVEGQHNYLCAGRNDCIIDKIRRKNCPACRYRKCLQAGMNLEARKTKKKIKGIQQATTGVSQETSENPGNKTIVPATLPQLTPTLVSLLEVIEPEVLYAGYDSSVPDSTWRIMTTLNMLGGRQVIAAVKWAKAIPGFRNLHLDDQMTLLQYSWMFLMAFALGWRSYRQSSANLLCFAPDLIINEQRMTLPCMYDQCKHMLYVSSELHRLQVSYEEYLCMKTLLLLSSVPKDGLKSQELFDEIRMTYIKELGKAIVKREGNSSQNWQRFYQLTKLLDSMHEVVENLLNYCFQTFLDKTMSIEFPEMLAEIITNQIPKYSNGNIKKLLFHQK

Take `O=C(Nc1ccccc1)N1CC2(CCN(S(=O)(=O)c3ccccc3)CC2)C1`: the Potency is > 11.4 µM (inactive) in test [1] and > 46 µM (inactive) in [5]. Further, the figures for the activity change, negative = inhibition in test [2], in test [3] and in [9] were -1.41% (inactive), 16.1% (inactive) and -5.83% (inactive), respectively. The activity, negative = inhibition in [4] was -2.14% (inactive). Also, the Potency result in test [6] and in test [7] was “inactive” each time. Moreover, the activation in [8] was -12.4% (inactive). For the same compound, the max response was 0.332% in test [9] (setting [12]) and -5.36% in test [9] (setting [13]). The result in test [10] was inactive.
`CC(C)NC(=O)N1CC2(CCN(C(=O)c3cc(C(F)(F)F)cc(C(F)(F)F)c3)CC2)C1`: the Potency was > 11.4 µM (inactive) in test [1], > 46 µM (inactive) in test [5] and 251 nM (active) in [11]. Also, the activity change, negative = inhibition in test [2] was -16.3% (inactive); in [3] it was 6.43% (inactive); in test [9] it was 0.828% (inactive). The activity, negative = inhibition in [4] was -11.9% (inactive). Further, the Potency result in test [6] and in test [7] was “inactive” throughout. Further, the figures for the max response in test [9] (setting [12]) and in test [9] (setting [13]) were 11% and 13.7%, respectively. Besides, in [10], the result was inactive.
On to `O=C(c1cnccn1)N1CCC2(CC1)CCN(c1ccncc1)CC2`, for which the Potency in test [1] is > 11.4 µM (inactive); in test [5] it was > 46 µM (inactive). Further, the activity change, negative = inhibition in test [2] was 15.7% (inactive); in [9] it was 2.66% (inactive). Besides, the activity, negative = inhibition in test [4] is 2.83% (inactive). In addition, the Potency entry in [6] and in test [7] was “inactive” throughout. In addition, the values for the max response in test [9] (setting [12]) and in test [9] (setting [13]) were 3.08% and 8.09%, respectively. Also, in test [10], the result was inactive.
In the case of `O=C(c1cc(C(F)(F)F)cc(C(F)(F)F)c1)N1CCC2(CCCN(c3ccccc3)C2)CC1`, the Potency in [1] was > 11.4 µM (inactive); in [5], > 46 µM (inactive). Besides, the activity change, negative = inhibition in [2] was 22.8% (inactive); in test [9] it was -18.4% (inactive). For the same compound, in [4], the activity, negative = inhibition was 2.12% (inactive). In addition, the Potency result in test [6] and in test [7] was “inactive” throughout. For the same compound, the max response is 1.58% in [9] (setting [12]) and -14.9% in [9] (setting [13]). Also, the outcome in test [10] was inactive.
Take `COCC(=O)N1CCC2(CC1)CCN(C(=O)NC(C)C)CC2`: the Potency in test [1] was > 11.4 µM (inactive); in test [5] it was > 46 µM (inactive). Moreover, the activity change, negative = inhibition is -2.26% (inactive) in test [2], 0.244% (inactive) in test [3] and 0.579% (inactive) in test [9]. Further, the activity, negative = inhibition in test [4] was 6.66% (inactive). Also, the Potency result in test [6] and in test [7] was “inactive” in each case. Also, the activation in test [8] is -5.43% (inactive). For the same compound, the max response stood at 13.2% in test [9] (setting [12]) and 16.2% in test [9] (setting [13]). Moreover, the result in test [10] was inactive.
For `O=C(c1csnn1)N1CCC2(CCCN(c3ccncc3)C2)CC1`, the Potency in [1] is > 11.4 µM (inactive); in test [5], > 46 µM (inactive). Also, the activity change, negative = inhibition in [2] was -17.6% (inactive); in test [9] it was -0.384% (inactive). Besides, the activity, negative = inhibition in test [4] was -10.5% (inactive). For the same compound, the Potency result in test [6] and in test [7] was “inactive” in each case. Further, the figures for the max response in test [9] (setting [12]) and in test [9] (setting [13]) were 0.465% and -0.685%, respectively. Further, the result in test [10] was inactive.
For `O=C(c1ccncc1)N1CCC2(CCCN(Cc3nccs3)C2)CC1`, the Potency is > 11.4 µM (inactive) in test [1] and > 46 µM (inactive) in test [5]. Also, the figures for the activity change, negative = inhibition in [2] and in [9] were -14.3% (inactive) and 6% (inactive), respectively. Also, the activity, negative = inhibition in test [4] is 7.31% (inactive). Moreover, the Potency result in test [6] and in test [7] was “inactive” throughout. Also, the max response turned out to be 2.79% in test [9] (setting [12]) and 11.6% in test [9] (setting [13]). In addition, the outcome in test [10] was inactive.
